# High-throughput results (PubChem BioAssay)
# The sample as a whole holds a higher share of hits than the screen did.
# Pf Dd2 inh – inhibitors of Plasmodium falciparum Dd2 growth | P. falciparum Dd2 growth, SYBR Green, 72 h | Potency, µM (top dose mostly 28.9 µM), without a hit: at the highest dose activity, negative = inhibition, hits mostly inhibitors | 120,000 tested, 4.3% active | AID 1347417; active = well fitted inhibition curve with a large enough effect;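 also: plate controls were DMSO vehicle for no effect and reference drug for full effect; nearly all actives have a fitted effect of over 65% in size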
#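 Readout: SYBR Green fluorescence, 485 nm excitation, 535 nm emission, after ~16 h lysis at 37C. Before that, Dd2-infected red cells (2.5% hematocrit) grew 72 h with compound, 29 uM top final concentration.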
# * marks the source's active call; other numbers are inactive results; i = inactive; [ ] = another dose, or the depositor's remark. Potency is read from the fitted curve at half-maximal effect.
SMILES,Pf Dd2 inh
COc1cccc(CN2Cc3nc(-c4cnn(Cc5ccccc5)c4)ccc3OCC2=O)c1,i
Cc1ccccc1NC(=O)N(C)CC1CCOC1 (stereo not drawn),12%[5.79 µM]
O=C(c1ccccc1Cl)N1CCN(CCc2ccccn2)CC1,3.5µM*
CCC(=O)N1CCC(n2c(C)cnc2-c2ccccc2)CC1,-7%
COCC(=O)N1CCc2nc(C)nc(-c3ccc(OC)cc3)c2C1,8%[44.1 µM]
CCN(CC)Cc1nc(C2(O)CCN(C3CCN(C(C)=O)CC3)CC2)cs1,i
COc1cccc(NC(=O)N2CCCC(Cn3c(C)nc4cccnc43)C2)c1 (stereo not drawn),i
CCOc1ccc(CN2C(=O)c3ccccc3Sc3ccc(C(=O)NCc4ccc(C)cc4)cc32)cc1,13µM*
Cc1ccccc1-c1nc(N2CCOCC2)cc2c1CN(CC1CC1)C2=O,-24%[44.1 µM]
COCCOC1CCOC2(CCN(C(=O)Nc3ccccc3)CC2)C1 (stereo not drawn),-23%
O=C(C[C@@H]1C[C@H]2O[C@H](CNCc3cnccc3C(F)(F)F)[C@@H](O)[C@H]2O1)N1CCOCC1,19%
CN(CCO)C[C@@H]1CN(C(=O)c2ccc3c(c2)CCC3)C[C@@H]1CO,-10%
Cn1nccc1C(=O)N1CCC(N2C(=O)C3(CCCCC3)C2c2ccccc2)CC1 (stereo not drawn),i
N#Cc1ccc(S(=O)(=O)N2CCCOCCNC(=O)[C@@H]3CCCC[C@@H]32)cc1,23%
CC1CCCN(C(=O)Cn2ccn3nc4c(c3c2=O)CCCC4)C1 (stereo not drawn),-18%
COc1cc(F)ccc1-c1nc(N2CCOCC2)cc2c1CN(CC(F)(F)F)C2=O,-25%[44.1 µM]
Cc1ncoc1C(=O)N1CCC(N2CCCC(C(=O)N3CCCC3)C2)CC1 (stereo not drawn),2%
O=C(CN1C(=O)NC(c2ccccc2Cl)C2=C1COC2=O)NCc1ccc2c(c1)OCO2 (stereo not drawn),i
O=C(c1ccc(N2CC[C@H](O)C2)nc1)N1CCC(Oc2cccnc2)CC1,-14%
CCc1ccc(NC(=O)c2ccc(Cn3nc(N4CCN(c5ccccc5)CC4)ccc3=O)o2)cc1,11µM*
Cc1oc2ccn(Cc3ccccc3F)c(=O)c2c1C(=O)N1CCN(c2ccccc2)CC1,-22%
CCCN1C(CC(C)C)=NS(=O)(=O)c2cc(NC(=O)c3cccs3)ccc21,0.11µM*
CCc1ccc(CNC(=O)c2nnn3cc(C)[nH]c(=O)c23)cc1,7.9µM*
CNC(=O)[C@@H]1CN(C(=O)Cc2ccc(OC)c(OC)c2)C[C@H]1COC,-11%
O=C1NCCCCCCN(C(=O)CCCc2ccccc2)[C@H]2CCCC[C@@H]12,i
SMILES,Pf Dd2 inh
CCOc1ccccc1C(=O)N1CCC2(CC1)NC(=O)N(c1cccc(Cl)c1)N2,i
CCc1ccccc1NC(=O)N1CCC(Oc2ncccc2C(=O)N2CCOCC2)C1 (stereo not drawn),17%
Cc1ccc(C2NC(=O)N(CC(=O)N(C)c3ccccc3)C3=C2C(=O)OC3)cc1 (stereo not drawn),i
CCOc1cc(=O)n2c(c1C(=O)Nc1cccc(C(=O)OC)c1)CCCC2,46%
COc1ccc(S(=O)(=O)N2[C@@H]3CC[C@H]2CC(NC(=O)c2ccc(F)cc2)C3)cc1 (stereo partly drawn),i
Cc1noc([C@@H]2CN(C(=O)CCc3nc4ccccc4[nH]3)C[C@H]2C(N)=O)n1,14%
COCCc1noc(-c2ccccc2OC2CN(C(=O)c3ccncc3)C2)n1,10µM*
COc1ccc(CCC(=O)NCc2ccc3c(c2)CCN3C(=O)c2ccc(C)cc2)cc1,21%
COc1ccc(CN2CCC3(CC(c4cccc(C(F)(F)F)c4)=NO3)C2)cc1 (stereo not drawn),4%
CCOc1ccc(Cl)cc1CN(C)Cc1cc2n(n1)CCCNC2,5.6µM*
OC[C@@H](O)CNc1nccc(C2(c3ccccc3Cl)CCNCC2)n1,25%
OCc1cccc(-c2ccc3ncc(Nc4ccccc4F)n3n2)c1,-6%[44.1 µM]
CCC(=O)N1CCC(N2CC(OCC3CC3)C23CCOCC3)CC1 (stereo not drawn),i
COc1ccccc1OCCNC(=O)C1Cn2cccc2C(=O)N1Cc1cccnc1 (stereo not drawn),5.6µM*
COCCN1Cc2[nH]nc(-c3ccccc3OC)c2CC1=O,4%[44.1 µM]
Cc1ccc(S(=O)(=O)c2cn(Cc3ccccc3)c3cc(N4CCCC4)c(F)cc3c2=O)cc1,6.3µM*
N#Cc1ccc(C(=O)N2CCCCCCNC(=O)CC2)cc1,1%
COc1cccc(-c2nn(C)c3sc(C(=O)NCc4cc(OC)ccc4OC)cc23)c1,-16%
C[C@]1(CO)C2CC[C@@H](O)[C@@H](CC(=O)NCc3cccs3)[C@]2(C)CC[C@H]1OC(=O)NC1CCCCC1 (stereo partly drawn),11µM*
CCN1CCN(CC(O)COc2cccc(CNCCCc3scnc3C)c2)CC1 (stereo not drawn),i
CCOc1ccc(-c2cc3nc(C4CCN(C(=O)OC(C)(C)C)CC4)c(C(=O)Nc4cc(OC)ccc4OC)cn3n2)cc1,4µM*
COCCN1C(=O)[C@H]2CN(Cc3cccc(OC(F)(F)F)c3)C[C@H]2C1=O,11%
CCc1ccc(CN(Cc2cn[nH]c2-c2ccc(OC)cc2)C(=O)Nc2cc(Cl)ccc2OC)cc1,13µM*
Cc1ccc(-c2cccc(CN3C4CCC3CN(C(=O)c3ccncc3)C4)c2)c(C)c1,-21%
Cc1nn2c(c1-c1ccccc1[S+](C)(=O)[O-])N(C(=O)COc1ccccc1)CCC2,1%[44.1 µM]
SMILES,Pf Dd2 inh
O=C(c1ccc2nc(-c3ccccc3)cn2c1)N1CCOC(C(F)(F)F)C1 (stereo not drawn),8%
CNC(=O)c1cnn2cc(C)ccc12,-6%[44.1 µM]
O=C1NC2(CCN([S+](=O)([O-])c3ccccc3)C2)COc2ccccc21 (stereo not drawn),6%
CC(C)C[C@@H]1N[C@H](C(=O)NC2CCC2)Cc2cn(Cc3ccncc3)c3cccc1c23,-28%[44.1 µM]
COc1cccc(CNC(=O)c2ccc(CSc3nc4ccncc4n3Cc3cccc(C)c3)cc2)c1,3.2µM*
CC(=O)Nc1ccccc1-c1nc2ccccc2n(CC(=O)Nc2cccc(C(F)(F)F)c2)c1=O,25%
CCOc1ccc(N(C(=O)Cn2nnc3ccccc32)C(C(=O)NCc2ccccc2)c2ccc(OC)cc2)cc1 (stereo not drawn),-22%
Cc1cccc(CN2CCCC(O)(CNCc3cccc(C)n3)C2=O)c1 (stereo not drawn),-23%
Cn1c(=O)c2cc(C(=O)NCCCN3CCN(c4ccc(F)cc4)CC3)sc2c2ccccc21,-4%
CC1CCC2(CC1)OCC(C(=O)NCc1ccccc1)N2C(=O)c1cccc(Cl)c1 (stereo not drawn),i
O=C(c1cccs1)N1CCC(N[C@H](c2ccccc2)C2CC(O)C2)CC1 (stereo partly drawn),-18%
Cn1cncc1-c1nnc([C@H]2CCN(C(=O)c3ccncc3)C2)o1,-4%[44.1 µM]
O=C(c1ccccc1)N1CCC2(C1)C(=NC1CCCCC1)NC(=O)N2c1cc(F)cc(F)c1 (stereo not drawn),9%
CCC1(CO)CCCN(CCCOc2ccc(C(N)=O)cc2)C1 (stereo not drawn),-7%
CNC(=O)[C@@H]1CN(C(=O)c2nccc3ccccc23)C[C@H]1CO,11%
